The values below come from PubChem BioAssay (NCATS).

SMILES strings stand for the structures. Results filed as inconclusive are left out. A call without a number means that no potency is given here. Active and inactive are the calls of the source. The call rests on the fitted dose curve; in most records, active means well fitted cell-killing curve with a large enough effect; inconclusive means small, poorly fitted or top-dose-only effect; inactive means flat fitted curve, though single readings scatter. Starred links: 1 amine or outer side, 2 acyl side, 3 side chain; linkers in the order of their positions; H or OH if unused. Positions of bridges follow the written chain, without caps; N, C: chain ends. Non-standard residues stand in square brackets, D forms with d. Residues, ends and D or L forms follow the SMILES beside them. ξ: configuration not given here. *: point of attachment. X3 = C[C@@H](Oc1ccc([C@H](N[*:1])C(=O)[*:2])cc1)[C@]1(/C=C\C(=O)[*:3])CO1; d(aIle) = CC[C@H](C)[C@@H](N)C(=O)O; X2 = CC(C)[C@@H](O)C(C)C(=O)*; ξNMeF = CNC(Cc1ccccc1)C(=O)O; ξT = CC(O)C(N)C(=O)O; ξS = NC(CO)C(=O)O
Potency means the concentration at half of the fitted maximal effect.

The nature of the assay: KB-3-1 Cancer Cell Toxicity qHTS against the NCATS CANVASS Library (AID 1347366). Further: nearly all actives have a fitted effect of over 75% in size. The note with it: KB-3-1 viability, CellTiter-Glo luminescence, 72 h; series mostly up to 46.1 µM. The source says:
Natural products and their derivatives continue to be wellsprings of nascent therapeutic potential. However, many laboratories have limited resources for biological evaluation, leaving their previously isolated or synthesized compounds largely or completely untested. To address this issue, the Canvass library of natural products was assembled (https://tripod.nih.gov/canvass), in collaboration with academic and industry researchers, for quantitative high-throughput screening (qHTS) across a diverse set of cell-based and biochemical assays. The pure (>85% purity by liquid chromatography/mass spectrometry [LC/MS]) Canvass library of 346 natural products were submitted by 45 academic laboratories and companies around the world. We collected pure natural products to circumvent deconvolution and structure elucidation due to time and resource limitations. The library was formatted into 1536-well plates and evaluated in 50 qHTS (in an 11-pnt concentration series) bioassays with broad scope of disease-relevant mechanisms. The resulting data set from 50 different assays was then systematically analyzed to identify overall trends and specific natural products with interesting biological activities. Reported herein are the results of each individual qHTS and their corresponding assay protocol. […] National Center for Advancing Translational Sciences (NCATS), Rockville, MD National Institute of Health (NIH), Bethesda, Maryland
Cancer Cell Toxicity qHTS protocol 1. In a 1536 well, tissue culture treated white solid bottom plates (Corning 7494), 5 uL of KB-3-1 cell solution (final concentration of 500 cells / well) was dispensed using the Multidrop Combi dispenser (Thermo Fisher Scientific) into columns 3-48, rows 1-32. DMEM + 10% FBS + 100 U/mL penicillin / 100ug/mL streptomycin media solution was dispensed into column 1-2, row 1-32 also using the Multidrop Combi dispenser. 2. Control and Compounds were pin transferred (~23nL volume) to the assay plates via Wako Pin-tool (Wako Automation, Richmond VA) equipped with a 1536 pin head. The compounds were transferred to columns 5-48 resulting in a final concentration ranging from 0.17 nM to 103 uM. Dose response titration of Bortezomib was pin transferred into column 3, rows 1-32 (2mM; 1:2 dilution; 16 points; n = 2) resulting to a final concentration range of 0.3nM - 9.2uM. 3. The assay plates were further incubated in the at 37C, 5% CO2, 95% Rh for 72 hr. 4. After incubation, 2.5uL of CellTiter-Glo reagent (Promega) was added to the assay plates (column 1-48, rows 1-32) using the Multidrop Combi dispenser. 5. The assay plates were incubated at room temperature for 10 minutes. 6. Luminescence signal was acquired via the ViewLux plate reader (PerkinElmer) using a clear emission filter, 1 sec exposure, and 1x binning settings.
As for `CCCC[C@@H](C)/C=C1/CN2CCC[C@H]2[C@@](C)(O)[C@@H]1O`, the Potency entry was “inactive”. In the case of `CCC(=O)N[C@@H](C[C@H](C)C(Cl)(Cl)Cl)C(=O)N1C(=O)C=C(OC)[C@@H]1C[C@H](C)C(Cl)Cl` it was “inactive”. For `C/C=C(\C)C(=O)O[C@@H]1[C@@H](O)[C@@H]2O[C@H]3[C@H](O[C@@H](CCCCC)CCCCCCC(=O)CCC(=O)OC[C@@H](O2)[C@H]1OC(=O)/C=C/c1ccccc1)O[C@H](C)[C@H](OC(C)=O)[C@@H]3O`, the Potency is 0.118 µM (active). The value for `O[C@H]1C=C[C@@]23CCN(Cc4cc5c(cc42)OCO5)[C@@H]3C1` was “inactive”. The value for `C[N+](C)(C)CCc1c[nH]c2ccccc12` was “inactive”; that for `C/C=C1/CN2CC[C@@]34c5ccccc5N(C)[C@@H]3[C@@H]2C[C@@H]1[C@H]4C(=O)OC` was “inactive”; that for `C=C[C@]12C=CCN3CC[C@@]4(c5ccccc5NC(=O)[C@@H]4C1)[C@@H]32` was “inactive”. In the case of `CCCCC1CC[C@H]2CCCC(CCC)N12` (stereo partly specified) it was “inactive”; in that of `c1ccc2nc3c(cc2c1)[nH]c1ccccc13`, “inactive”; in that of `CC(C)CC1C(=O)O[C@H](C(C)C)C(=O)N(C)C(CC(C)C)C(=O)O[C@@H](C(C)C)C(=O)N(C)C(CC(C)C)C(=O)O[C@H](C(C)C)C(=O)N(C)C(CC(C)C)C(=O)O[C@@H](C(C)C)C(=O)N1C` (stereo partly specified), 9.35 µM (active).

With `C[C@]12CC(O)C3[C@@H](CCC4C[C@@H](O)CC[C@@]43CO)[C@@]1(O)CC[C@@H]2C1=CC(=O)OC1` (stereo partly specified), the Potency is 26.4 µM (active).

Turning to `CO[C@H]1[C@H](O[C@H]2CC[C@]3(C=O)[C@H]4CC[C@]5(C)[C@@H](C6=CC(=O)OC6)CC[C@]5(O)[C@@H]4CC[C@]3(O)C2)O[C@H](C)[C@H](O)[C@@H]1OC`, the Potency is 0.235 µM (active). In the case of `CC[C@H](C)[C@H]1NC(=O)[C@@H](NC(=O)C(C)[C@H](O)C(C)C)[C@@H](C)OC(=O)C2COC(=O)CNC(=O)/C=C\[C@]3(CO3)[C@@H](C)Oc3ccc(cc3)[C@H](NC1=O)C(=O)N(C)C(Cc1ccccc1)C(=O)NC(C(C)O)C(=O)N2` (stereo partly specified) (X2-T[d(aIle)][X3][ξNMeF][ξT][ξS]; ester 1-C; linker 3-6 via G) it was “inactive”. Turning to `CO[C@@]12c3c(C)cc(O)c4c(=O)occ(c34)C(=O)[C@@H]1[C@]13COC(=O)c4c(O)cc(C)c(c41)C(=O)[C@H]2[C@@H]3OC(C)=O`, the Potency result is “inactive”. The value for `C[C@]12CCC3[C@@H](CC[C@@H]4C[C@@H](O)CC[C@]34CO)[C@@]1(O)CC[C@@H]2C1=CC(=O)OC1` (stereo partly specified) was 1.32 µM (active). Take `C/C=C1/CN2CC[C@]34C(=C(C(=O)OC)[C@H]1C[C@H]23)Nc1ccccc14`: the Potency entry is “inactive”.

With `CC[C@@H]1CN2CCC3(Nc4cccc(OC)c4C3=O)[C@@H]2C[C@@H]1/C(=C\OC)C(=O)OC` (stereo partly specified), the Potency entry was “inactive”.

In the case of `CO[C@H]1C[C@H](O[C@H]2[C@@H](O)C[C@H](O[C@H]3CC[C@]4(C=O)[C@H]5CC[C@]6(C)C(C7=CC(=O)OC7)CC[C@]6(O)[C@@H]5CC[C@]4(O)C3)O[C@@H]2C)O[C@H](C)[C@H]1O[C@H]1C[C@@H](OC)[C@@H](O[C@@H]2O[C@H](CO)[C@@H](O)[C@H](O)[C@H]2O)[C@@H](C)O1` (stereo partly specified), the Potency is 0.187 µM (active). The value for `CO[C@@H](/C=C/CC/C=C/C(=O)O)[C@@H](O)[C@H](C)/C=C(\C)[C@H](O)[C@H](C)C(=O)CCCC1CC(=O)NC(=O)C1` was “inactive”. Consider `C=CC(C)(C)[C@@]12C[C@H]3C(=O)N/C(=C\c4cnc[nH]4)C(=O)N3[C@@H]1Nc1ccccc12`, for which the Potency entry was “inactive”. The value for `C1=C2CCCN[C@H]2C2CC1[C@H]1CCCCN1C2` (stereo partly specified) was “inactive”. For the molecule `C[C@]12CC(O)C3[C@@H](CC[C@@H]4C[C@@H](O)CC[C@]34CO)[C@@]1(O)CC[C@@H]2C1=CC(=O)OC1` (stereo partly specified), the Potency was 9.35 µM (active). The value for `COC1=C(C2=C(OC)C(=O)c3cc4c(c(O)c3C2=O)C(=O)O[C@H](C)C4)C(=O)c2c(cc3c(c2O)C(=O)O[C@H](C)C3)C1=O` was “inactive”; that for `CC[C@H]1CN2CCc3c([nH]c4cccc(OC)c34)[C@@H]2C[C@@H]1/C(=C\OC)C(=O)OC` was “inactive”.

For the molecule `C=C(C)[C@H]1C(=O)c2c3c(cc4c5c(n1c24)[C@@]1(C)[C@@H](CC[C@H]2[C@](C)(/C=C/C=C(\C)C(=O)O)[C@@H](O)CC[C@@]21C)C5)C1=CC(C)(C)OC(C)(C)[C@H]1[C@@H]3O`, the Potency is 16.6 µM (active). For `CC[C@]12C=CCN3CC[C@]4(C(=C(C(=O)OC)C1)Nc1ccccc14)[C@@H]32`, the Potency result was “inactive”.

Consider `CO[C@H]([C@@H](C)[C@H]1O[C@]1(C)C[C@H](C)/C=C/C=C(\C)[C@H]1O[C@@H](CC(=O)O)CC[C@@H]1C)[C@@H](C)O`, for which the Potency was 0.0264 µM (active). The value for `C/C(=C\[C@H](C)C(=O)C[C@H](O)CC1CC(=O)NC(=O)C1)[C@@H]1OC(=O)/C=C/CC/C=C/C=C/[C@@H]1C` was 1.48 µM (active). In the case of `C/C=C/[C@@H]1[C@H]2C[C@@H](C)CC[C@@H]2C(C)=C[C@H]1C(=O)c1c(O)c(-c2ccc(O)cc2)c[nH]c1=O` it was 18.7 µM (active); in that of `CCCC[C@@H]1CC[C@H]2CCCC(CCCO)N12` (stereo partly specified), “inactive”. Turning to `C=CC(C)(C)[C@@]12C[C@H]3C(=O)N/C(=C/c4cnc[nH]4)C(=O)N3[C@@H]1Nc1ccccc12`, the Potency result was “inactive”.
